hcDAF12 agonist = activates DAF-12 receptor from parasite H. contortus; HEK293 hcDAF-12 lit1-tk-luc reporter, luminescence; 0% DMSO, 100% Δ7-dafachronic acid; activation, % at 6.8 µM; 370,000 compounds, 1.4% hits; AID 652067;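 active = activation above the mean of all tested compounds plus 3 SD, cut at about 5.5% in these data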
ssDAF-12 act = activators of S. stercoralis DAF-12 nuclear receptor | 370,000 compounds, 1% hits | HEK293 ssDAF-12/GRIP1 lit1-tk-luc reporter, luminescence; % of 3 µM dafachronic acid response | activation, % at 6.8 µM;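 active = activation above the mean over all tested compounds plus 3 SD, cut at about 0.9% in these data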
hgDAF12 agonist = hgDAF-12 agonism, primary luciferase screen; 370,000 compounds, 1.8% hits; HEK293 GAL4-hgDAF12 UAS-luciferase reporter, agonist luminescence; normalized to butyrate control; activation, % at 6.8 µM;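 active = activation above a cutoff set at the mean of all screened compounds plus 3 SD, cut at about 10% in these data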
DAX1 inh-1 = blocks DAX1 repression of SF-1 activated StAR promoter; HEK293T StAR-luciferase reporter, SF-1/DAX-1 repression relief; 370,000 compounds, 1.1% hits; inhibition, % at 6.8 µM; AID 652010;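 active = inhibition above the mean over all tested compounds plus 3 SD, cut at about 3.6% in these data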;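 note: higher inhibition means more luminescence from relief of DAX-1 repression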
DAX1 inh-2 = inhibitors of human orphan nuclear receptor DAX1 (NR0B1); P51843; HEK293 Gal4-DAX1 luciferase reporter, luminescence; inhibition, % at 6.75 µM; 340,000 compounds, 0.99% hits; AID 504766;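 active = inhibition above the mean over all tested compounds plus 3 SD, cut at about 4.2% in these data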;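 note: inhibition shows as a rise in luminescence from relieved DAX1 repression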
hgDAF12 conf = confirmation of H. glycines DAF-12 agonists; shares compounds with hgDAF12 agonist; HEK293 GAL4-hgDAF12 luciferase reporter, agonist mode; percent of butyrate response; activation, % at 6.8 µM; 3,300 compounds, 80% hits; AID 743050;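 active = mean activation over triplicate wells above the hit cutoff derived from the earlier primary screen, cut at about 11% in these data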
LXR ag 2 = LXR-beta agonism as DAF-12 counter-screen | 3,300 tested, under 10 active | HEK293 Gal4-LXR luciferase reporter, 24 h | activation, % at 6.8 µM | shares compounds with hgDAF12 agonist;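 active = mean activation of the triplicate above a set limit carried over from the primary screen, none filed active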
Target sequence (P55055 whole entry, looked up, the tested form may be a part): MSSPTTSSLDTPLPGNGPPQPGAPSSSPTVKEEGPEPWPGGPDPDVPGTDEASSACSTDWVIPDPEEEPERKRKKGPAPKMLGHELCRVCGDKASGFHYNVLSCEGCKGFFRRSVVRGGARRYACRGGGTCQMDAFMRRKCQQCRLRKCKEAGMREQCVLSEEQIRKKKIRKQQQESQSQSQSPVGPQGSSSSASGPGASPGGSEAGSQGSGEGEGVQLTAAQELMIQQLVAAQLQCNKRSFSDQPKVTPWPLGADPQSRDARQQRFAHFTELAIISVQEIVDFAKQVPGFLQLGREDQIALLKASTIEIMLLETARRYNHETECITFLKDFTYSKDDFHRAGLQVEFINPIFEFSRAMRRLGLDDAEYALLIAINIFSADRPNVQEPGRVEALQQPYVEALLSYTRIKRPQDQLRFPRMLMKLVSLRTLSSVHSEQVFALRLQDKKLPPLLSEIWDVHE
Of the large screens only hits and unclear results are named; the others gave an inactive call (follow-up assays come after a bar, where shown). Most compounds without a hit are left out; they make up all but 4.1% or so of the library.

COC(=O)C1=C(C)N(Cc2ccc(C(F)(F)F)cc2)C(=NCc2ccc3c(c2)OCO3)NC1c1cccc(Cl)c1 (stereo not given)	none (no result: DAX1 inh-2)
O=C(CSc1nc2ccccc2c(=O)[nH]1)c1cccs1	none
Cc1sc(NC(=O)CSC2=NCCS2)nc1-c1ccccc1	none
COc1ccccc1C(=O)N1CCC2CCN(C(=O)OC(C)(C)C)C2C1 (stereo not given)	none (no result: DAX1 inh-2)
Cc1ccsc1/C=c1\sc2ncnn2c1=O	hgDAF12 agonist 14 | hgDAF12 conf inactive | LXR ag 2 inactive
Cc1ccc(C)c(NCCCCC(=O)O)c1	none (no result: DAX1 inh-2)
Cc1cc(NC(=O)c2nn3cccnc3c2Cl)no1	hgDAF12 agonist 13.6 | hgDAF12 conf 14.6 | LXR ag 2 inactive
Cc1ccc(NC(=O)c2ccc3snnc3c2)cc1	hgDAF12 agonist 16 | hgDAF12 conf 16 | LXR ag 2 inactive
COc1cccc(NC(=O)Nc2ccc3nsnc3c2)c1	hgDAF12 agonist 14 | hgDAF12 conf 11 | LXR ag 2 inactive
COc1ccc(/C=N/Nc2ccccn2)cc1O	hgDAF12 agonist 17.5 | hgDAF12 conf 12.1 | LXR ag 2 inactive
Brc1ccc(/C=N/Nc2ccccn2)cc1	hgDAF12 agonist 15.2 | hgDAF12 conf 11.2 | LXR ag 2 inactive
N#CCC[C@H]1CC[C@]2(CCCN(C(=O)C3CCCCC3)C2)O1	none (no result: DAX1 inh-2)
O=C(/C=C/Nc1ccc(Cc2ccc(N/C=C/C(=O)C(F)(F)F)cc2)cc1)C(F)(F)F	hgDAF12 agonist 13.4 | hgDAF12 conf inactive | LXR ag 2 inactive
O=C(CSc1nnc(-c2ccc(O)cc2)o1)Nc1ccccc1	hgDAF12 agonist 16 | hgDAF12 conf 14 | LXR ag 2 inactive
N/C(=N\NC(=O)c1cccs1)c1cc2cc(Cl)ccc2oc1=O	hgDAF12 agonist 19 | hgDAF12 conf inactive | LXR ag 2 inactive
N/C(=N\OC(=O)c1ccc(Cl)cc1)c1cccnc1	none
COc1ccc(CNc2nc3ccccc3n2C)c(O)c1	hgDAF12 agonist 17.2, DAX1 inh-1 4.5 | hgDAF12 conf 20.6 | LXR ag 2 inactive
OC[C@H]1O[C@@H](c2nc3ccc(-c4nc(-c5ccc(Br)cc5)no4)cc3[nH]2)C[C@@H]1O	hgDAF12 agonist 14, DAX1 inh-1 4.4 (no result: DAX1 inh-2) | hgDAF12 conf inactive | LXR ag 2 inactive
O=C1CC2c3cc(Br)ccc3CCN2C(=O)CN1Cc1ccccc1 (stereo not given)	none (no result: DAX1 inh-2)
CCCN(C(=O)CSCc1ccccc1C)c1c(N)n(Cc2ccccc2)c(=O)[nH]c1=O	none
COc1cccc(C(=O)NCCSc2ccc(F)cc2)c1	hgDAF12 agonist 14 | hgDAF12 conf 12 | LXR ag 2 inactive
O=C(Nc1ccccc1)c1ccc(-c2ccccc2Cl)o1	hgDAF12 agonist 13.2 | hgDAF12 conf 13.0 | LXR ag 2 inactive
Cc1ccc(NC(=O)Nc2ccc(F)cc2)nc1	none
COc1ccc(CN2CCC(CNC(=O)NC3CCC(C)CC3)CC2)cc1 (stereo not given)	none (no result: DAX1 inh-2)
CSc1ccc(C2NC(=O)c3ccccc3N2)cc1 (stereo not given)	hgDAF12 agonist 15, DAX1 inh-2 4.6 | hgDAF12 conf 14 | LXR ag 2 inactive
CC(C)CC(=O)Nc1ccc(-c2nc3ccccc3c(=O)o2)cc1	none
COC(=O)C1=C(C)N(CC(C)C)C(=S)NC1c1ccc(-c2ccccc2)cc1 (stereo not given)	none (no result: DAX1 inh-2)
O=C(CCSc1ccccn1)Nc1ccc(Br)cc1	ssDAF-12 act 1.1, hgDAF12 agonist 14 | hgDAF12 conf 11 | LXR ag 2 inactive
CCCC(=O)OC12CCCN(C1)/C(=C/c1cccc(OC)c1)C2 (stereo not given)	none (no result: DAX1 inh-2)
Cc1cc(C)n(-c2nnc(NC34CC5CC(CC(C5)C3)C4)nn2)n1	hgDAF12 agonist 13 | hgDAF12 conf 15 | LXR ag 2 inactive
Cc1cc(C)c(C)c(OCC(=O)O/N=C(\N)c2ccccn2)c1	none
CCC(C#Cc1ccccc1)NCc1ccc(OC)cc1OC (stereo not given)	none (no result: DAX1 inh-1, DAX1 inh-2)
CC(C)c1[nH]nc2c1C(c1cccc(C(F)(F)F)c1)N(c1ccccc1)C2=O (stereo not given)	none (no result: DAX1 inh-2)
NC(=O)c1cc(N)ccc1N1CCCCC1	hgDAF12 agonist 22.0 (no result: DAX1 inh-2) | hgDAF12 conf inactive | LXR ag 2 inactive
O=C(COc1ccccc1Cl)Nc1ccc2c(c1)OCO2	hcDAF12 agonist 6.0, hgDAF12 agonist 13 | hgDAF12 conf 12 | LXR ag 2 inactive
Cc1cccc(Nc2nc3c(s2)CCCC3)c1	hgDAF12 agonist 18.4 | hgDAF12 conf 16.4 | LXR ag 2 inactive
O=c1[nH]cccc1-c1nc2ccccc2n1Cc1cccc(F)c1	none
CN(C)c1ccc(C(=O)OCC(=O)c2ccc[nH]2)cc1	hgDAF12 agonist 15 | hgDAF12 conf 15 | LXR ag 2 inactive
CCCS(=O)(=O)N1CCCC(C(=O)NCCCN2CCN(c3cccc(Cl)c3)CC2)C1 (stereo not given)	none
O=C(Nc1ccc(Br)cc1)c1ccc2ncsc2c1	ssDAF-12 act 1.0, hgDAF12 agonist 18.8 | hgDAF12 conf 15.5 | LXR ag 2 inactive
COC(=O)[C@]12C[C@H](CC(=O)NCCC(C)C)C(=O)N(CCC3=CCCCC3)C1=C[C@H](C(C)C)O[C@@H]2C1CC1	none (no result: DAX1 inh-2)
CCN(C(=O)CSc1n[nH]c(N)n1)C1CCCCC1	none
CC(C)C(=O)N[C@H]1[C@H](O)CCC[C@@]12C(=O)N(Cc1ccccc1)c1ccccc12	none (no result: DAX1 inh-2)
CCCCCCCCN1CCS(=O)(=O)N(Cc2ccc(OC)cc2)C(C(=O)OC)C1 (stereo not given)	none (no result: DAX1 inh-2)
COc1ccc2c(c1)CC/C(=C/c1ccncc1)C2=O	none (no result: hcDAF12 agonist, ssDAF-12 act, hgDAF12 agonist, DAX1 inh-1)
COc1ccc(OCc2cc(C(=O)NC3Cc4ccccc4C3)no2)c(Cl)c1	hgDAF12 agonist 15 | hgDAF12 conf inactive | LXR ag 2 inactive
CCOc1ccc(-c2nnc(NC3=NCCCCC3)o2)cc1	hgDAF12 agonist 14.7 | hgDAF12 conf 13.1 | LXR ag 2 inactive
C[C@H]1[C@@H](OC(=O)NCCc2ccccc2)CC[C@@]23CCCN2C(=O)CCC[C@@H]13	none (no result: DAX1 inh-1, DAX1 inh-2)
Cc1nn(CC(=O)NCCC2=CCCCC2)c(C)c1[N+](=O)[O-]	none
Nc1ccccc1C#Cc1ccc2[nH]ccc2c1	hgDAF12 agonist 14, DAX1 inh-2 7.2 | hgDAF12 conf 12 | LXR ag 2 inactive
COC(=O)[C@]12C[C@H](CC(=O)NCCC(C)C)C(=O)N(Cc3ccc(Cl)cc3Cl)C1=C[C@H](COCc1ccccc1)O[C@@H]2C	none (no result: DAX1 inh-2)
Cc1cccc(N=Nc2cnc(N)s2)c1	hgDAF12 agonist 18.1, DAX1 inh-2 4.4 | hgDAF12 conf inactive | LXR ag 2 inactive
CCc1ccc(NC(=O)c2ccccc2SC)cc1	hgDAF12 agonist 16 | hgDAF12 conf inactive | LXR ag 2 inactive
CCOc1ccc(-c2nnc(-c3ccccc3)o2)cc1	hcDAF12 agonist 6.0, hgDAF12 agonist 13.8 | hgDAF12 conf 11.7 | LXR ag 2 inactive
